# Data reported in paper PMC7862700, “An all-to-all approach to the identification of sequence-specific readers for epigenetic DNA modifications on cytosine”.
# What was measured:
# Test in all cases: DAPPL (digital affinity profiling via proximity ligation, sequencing); 10 mM Tris-HCl pH 7.5, 50 mM NaCl, 1 mM DTT, 4% glycerol, room temperature, 30 min; GST-TFs on glutathione beads, 16-mer random dsDNA library, 0.1% formaldehyde crosslink after washing; high values mean tight binding
# FLI1 = biological target: T1, FLI1 (Homo sapiens, UniProt Q01543 1-452); conditions: protein: recombinant; tags: N-terminal GST; dsDNA, one strand shown
# T1 sequence: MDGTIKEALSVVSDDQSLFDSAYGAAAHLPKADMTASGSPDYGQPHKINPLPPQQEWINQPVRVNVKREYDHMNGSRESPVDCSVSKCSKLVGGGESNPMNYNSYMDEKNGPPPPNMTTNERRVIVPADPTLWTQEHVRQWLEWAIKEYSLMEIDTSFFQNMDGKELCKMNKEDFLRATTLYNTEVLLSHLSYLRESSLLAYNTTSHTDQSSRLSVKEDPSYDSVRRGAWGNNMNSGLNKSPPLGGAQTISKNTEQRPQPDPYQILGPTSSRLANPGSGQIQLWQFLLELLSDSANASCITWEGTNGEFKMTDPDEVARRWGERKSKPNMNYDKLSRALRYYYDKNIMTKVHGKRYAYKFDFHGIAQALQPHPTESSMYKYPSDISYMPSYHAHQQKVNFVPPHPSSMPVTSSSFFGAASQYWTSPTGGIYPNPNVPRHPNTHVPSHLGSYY
# Method in brief: (§1)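 A tag-only sample was pooled with DNA-barcoded human transcription factors that had been expressed in yeast as GST fusions and captured on glutathione beads. The pools were incubated for 30 min at room temperature with 200 nmole of a random double-stranded 16-mer DNA library in Tris/NaCl/DTT/glycerol buffer, then washed, crosslinked with 0.1% formaldehyde, proximity-ligated (BsaI/T4 ligase, 1 h, 37 °C), PCR-amplified and sequenced on an Illumina NextSeq500. Binding signal is each hexamer's read frequency for a factor divided by its frequency for the tag-only sample.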
# ELK1 = biological target: T2, ELK1 (Homo sapiens, UniProt P19419 1-428); conditions: protein: recombinant; tags: N-terminal GST; dsDNA, one strand shown
# T2 sequence: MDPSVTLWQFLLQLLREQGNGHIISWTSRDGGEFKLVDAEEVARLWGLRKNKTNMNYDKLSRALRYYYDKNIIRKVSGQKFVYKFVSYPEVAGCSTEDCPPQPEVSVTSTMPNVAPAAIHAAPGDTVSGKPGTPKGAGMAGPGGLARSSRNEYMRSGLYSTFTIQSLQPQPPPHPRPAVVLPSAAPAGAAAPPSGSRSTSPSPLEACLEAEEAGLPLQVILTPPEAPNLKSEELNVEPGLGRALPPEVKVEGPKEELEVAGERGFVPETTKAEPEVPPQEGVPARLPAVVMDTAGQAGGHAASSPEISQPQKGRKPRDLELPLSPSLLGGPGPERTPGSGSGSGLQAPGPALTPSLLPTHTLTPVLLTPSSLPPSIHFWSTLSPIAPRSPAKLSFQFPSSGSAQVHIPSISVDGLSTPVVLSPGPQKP
# Method in brief: as §1
# GABPA = biological target: T3, GABPA (Homo sapiens, UniProt Q06546 1-454); conditions: protein: recombinant; tags: N-terminal GST; dsDNA, one strand shown
# T3 sequence: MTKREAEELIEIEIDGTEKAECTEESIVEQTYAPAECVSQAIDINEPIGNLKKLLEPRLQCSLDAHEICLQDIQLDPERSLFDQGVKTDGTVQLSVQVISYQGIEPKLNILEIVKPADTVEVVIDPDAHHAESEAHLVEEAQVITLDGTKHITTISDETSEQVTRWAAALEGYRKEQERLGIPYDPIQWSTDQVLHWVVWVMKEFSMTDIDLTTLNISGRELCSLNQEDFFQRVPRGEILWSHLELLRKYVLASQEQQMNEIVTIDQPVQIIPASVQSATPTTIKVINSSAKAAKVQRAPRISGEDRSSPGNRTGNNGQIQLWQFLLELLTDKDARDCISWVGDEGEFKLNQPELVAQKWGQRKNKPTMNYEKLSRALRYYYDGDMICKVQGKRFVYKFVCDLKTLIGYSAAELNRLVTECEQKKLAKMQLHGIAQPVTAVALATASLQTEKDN
# Method in brief: as §1
# ERG = biological target: T4, ERG (Homo sapiens, UniProt P11308 1-479); conditions: protein: recombinant; tags: N-terminal GST; dsDNA, one strand shown
# T4 sequence: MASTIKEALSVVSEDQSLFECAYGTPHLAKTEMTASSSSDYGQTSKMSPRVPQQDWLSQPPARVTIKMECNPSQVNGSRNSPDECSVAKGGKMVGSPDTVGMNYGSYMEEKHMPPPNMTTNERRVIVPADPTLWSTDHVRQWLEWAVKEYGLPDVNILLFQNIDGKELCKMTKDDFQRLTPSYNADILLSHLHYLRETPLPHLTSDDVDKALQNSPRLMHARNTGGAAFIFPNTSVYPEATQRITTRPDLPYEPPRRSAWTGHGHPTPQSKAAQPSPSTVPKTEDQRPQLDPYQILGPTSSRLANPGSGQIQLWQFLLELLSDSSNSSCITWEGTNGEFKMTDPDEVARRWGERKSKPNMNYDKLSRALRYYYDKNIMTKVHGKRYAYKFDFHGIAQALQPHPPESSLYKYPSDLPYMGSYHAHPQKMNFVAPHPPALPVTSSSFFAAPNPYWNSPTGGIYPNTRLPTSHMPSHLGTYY
# Method in brief: as §1
# ELF1 = ELF1 (Homo sapiens, UniProt P32519 1-619); conditions: protein: recombinant; tags: N-terminal GST; dsDNA, one strand shown
# ELF1, sequence (P32519 whole entry): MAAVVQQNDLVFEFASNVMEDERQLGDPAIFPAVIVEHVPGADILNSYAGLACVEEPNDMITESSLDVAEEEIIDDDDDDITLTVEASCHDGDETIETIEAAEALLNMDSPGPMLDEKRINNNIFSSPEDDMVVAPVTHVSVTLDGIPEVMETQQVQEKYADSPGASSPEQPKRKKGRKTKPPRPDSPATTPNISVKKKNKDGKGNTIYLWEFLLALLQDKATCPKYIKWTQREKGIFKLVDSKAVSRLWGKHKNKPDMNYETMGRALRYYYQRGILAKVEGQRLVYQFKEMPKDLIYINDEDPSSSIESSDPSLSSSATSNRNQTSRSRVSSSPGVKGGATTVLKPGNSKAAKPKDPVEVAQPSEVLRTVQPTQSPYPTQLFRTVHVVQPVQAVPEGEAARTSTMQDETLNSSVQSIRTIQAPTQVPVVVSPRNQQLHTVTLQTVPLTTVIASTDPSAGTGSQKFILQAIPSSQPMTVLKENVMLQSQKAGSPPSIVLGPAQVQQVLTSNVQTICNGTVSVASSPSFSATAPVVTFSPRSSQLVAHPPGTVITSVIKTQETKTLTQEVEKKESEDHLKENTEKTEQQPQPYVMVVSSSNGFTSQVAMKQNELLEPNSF
# Method in brief: as §1
# EHF = biological target: T5, EHF (Homo sapiens, UniProt Q9NZC4 1-300); conditions: protein: recombinant; tags: N-terminal GST; dsDNA, one strand shown
# T5 sequence: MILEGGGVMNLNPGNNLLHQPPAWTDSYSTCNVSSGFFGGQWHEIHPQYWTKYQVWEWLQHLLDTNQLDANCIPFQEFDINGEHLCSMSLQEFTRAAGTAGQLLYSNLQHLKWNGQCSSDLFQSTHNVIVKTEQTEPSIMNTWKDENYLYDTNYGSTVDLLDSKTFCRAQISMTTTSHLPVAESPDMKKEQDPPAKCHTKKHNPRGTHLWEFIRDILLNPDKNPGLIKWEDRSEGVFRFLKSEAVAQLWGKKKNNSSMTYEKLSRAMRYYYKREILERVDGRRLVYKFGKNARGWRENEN
# Method in brief: as §1
# SPI1 = SPI1 (Homo sapiens, UniProt P17947 1-270); conditions: protein: recombinant; tags: N-terminal GST; dsDNA, one strand shown
# Method in brief: as §1
# SPIB = SPIB (Homo sapiens, UniProt Q01892 1-262); conditions: protein: recombinant; tags: N-terminal GST; dsDNA, one strand shown
# SPIB, sequence (Q01892 whole entry): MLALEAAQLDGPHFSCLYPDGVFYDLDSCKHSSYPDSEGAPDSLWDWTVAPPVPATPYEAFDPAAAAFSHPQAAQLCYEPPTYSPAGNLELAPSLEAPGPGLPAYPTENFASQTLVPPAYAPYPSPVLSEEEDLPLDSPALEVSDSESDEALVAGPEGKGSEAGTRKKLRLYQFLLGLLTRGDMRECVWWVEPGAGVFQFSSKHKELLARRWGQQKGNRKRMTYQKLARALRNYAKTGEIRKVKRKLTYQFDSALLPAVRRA
# Method in brief: as §1
# ELK3 = biological target: T6, ELK3 (Homo sapiens, UniProt P41970 1-407); conditions: protein: recombinant; tags: N-terminal GST; dsDNA, one strand shown
# T6 sequence: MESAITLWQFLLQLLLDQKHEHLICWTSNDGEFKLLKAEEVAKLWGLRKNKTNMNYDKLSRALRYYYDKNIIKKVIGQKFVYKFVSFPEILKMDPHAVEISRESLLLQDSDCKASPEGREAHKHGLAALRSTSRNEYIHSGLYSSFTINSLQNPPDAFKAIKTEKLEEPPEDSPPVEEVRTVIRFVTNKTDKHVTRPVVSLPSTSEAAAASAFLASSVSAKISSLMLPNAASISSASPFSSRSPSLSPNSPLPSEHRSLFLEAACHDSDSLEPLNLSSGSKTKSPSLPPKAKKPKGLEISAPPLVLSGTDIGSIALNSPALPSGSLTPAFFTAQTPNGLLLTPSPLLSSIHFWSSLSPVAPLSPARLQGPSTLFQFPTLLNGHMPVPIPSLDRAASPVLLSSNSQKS
# Method in brief: as §1
# FEV = biological target: T7, FEV (Homo sapiens, UniProt Q99581 1-238); conditions: protein: recombinant; tags: N-terminal GST; dsDNA, one strand shown
# T7 sequence: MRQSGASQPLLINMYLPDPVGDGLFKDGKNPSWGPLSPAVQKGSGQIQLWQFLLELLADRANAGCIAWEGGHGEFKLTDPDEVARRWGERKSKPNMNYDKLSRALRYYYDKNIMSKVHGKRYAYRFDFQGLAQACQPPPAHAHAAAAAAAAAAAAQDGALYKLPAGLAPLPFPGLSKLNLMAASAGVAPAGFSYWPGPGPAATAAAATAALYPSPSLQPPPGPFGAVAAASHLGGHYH
# Method in brief: as §1
# ETV5 = ETV5 (Homo sapiens, UniProt P41161 1-510); conditions: protein: recombinant; tags: N-terminal GST; dsDNA, one strand shown
# ETV5, sequence (P41161 whole entry): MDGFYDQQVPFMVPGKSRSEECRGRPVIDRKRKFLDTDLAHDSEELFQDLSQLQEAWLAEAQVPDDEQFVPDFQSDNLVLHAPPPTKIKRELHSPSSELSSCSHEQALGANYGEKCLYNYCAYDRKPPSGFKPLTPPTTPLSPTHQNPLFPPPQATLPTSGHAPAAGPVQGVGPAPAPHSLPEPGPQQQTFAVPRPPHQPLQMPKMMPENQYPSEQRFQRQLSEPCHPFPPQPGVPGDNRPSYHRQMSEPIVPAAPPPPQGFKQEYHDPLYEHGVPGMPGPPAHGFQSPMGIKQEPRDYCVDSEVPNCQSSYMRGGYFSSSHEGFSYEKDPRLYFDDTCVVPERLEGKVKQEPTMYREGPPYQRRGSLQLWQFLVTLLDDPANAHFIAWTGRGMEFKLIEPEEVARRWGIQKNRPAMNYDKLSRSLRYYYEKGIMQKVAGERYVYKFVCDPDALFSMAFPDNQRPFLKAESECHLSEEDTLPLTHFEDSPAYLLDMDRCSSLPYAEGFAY
# Method in brief: as §1
# HSF1 = HSF1 (Homo sapiens, UniProt Q00613 1-529); conditions: protein: recombinant; tags: N-terminal GST; chain copies: 3; dsDNA, one strand shown
# HSF1, sequence (Q00613 whole entry): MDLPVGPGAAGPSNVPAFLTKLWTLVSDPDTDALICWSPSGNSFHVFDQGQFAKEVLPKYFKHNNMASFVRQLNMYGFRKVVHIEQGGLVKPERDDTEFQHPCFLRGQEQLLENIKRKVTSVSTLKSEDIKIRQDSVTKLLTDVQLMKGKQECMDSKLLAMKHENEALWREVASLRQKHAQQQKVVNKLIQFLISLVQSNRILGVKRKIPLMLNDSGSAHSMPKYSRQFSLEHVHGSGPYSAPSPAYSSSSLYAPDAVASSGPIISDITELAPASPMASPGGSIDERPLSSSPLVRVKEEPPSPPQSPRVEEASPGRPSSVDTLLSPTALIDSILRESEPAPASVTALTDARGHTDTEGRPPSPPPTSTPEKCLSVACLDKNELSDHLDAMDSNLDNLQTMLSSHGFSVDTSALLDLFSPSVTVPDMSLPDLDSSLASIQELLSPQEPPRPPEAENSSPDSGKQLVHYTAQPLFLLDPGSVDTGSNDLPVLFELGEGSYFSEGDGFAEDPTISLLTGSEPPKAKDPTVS
# Method in brief: as §1
# SPIC = biological target: T8, SPIC (Homo sapiens, UniProt Q8N5J4 1-248); conditions: protein: recombinant; tags: N-terminal GST; dsDNA, one strand shown
# T8 sequence: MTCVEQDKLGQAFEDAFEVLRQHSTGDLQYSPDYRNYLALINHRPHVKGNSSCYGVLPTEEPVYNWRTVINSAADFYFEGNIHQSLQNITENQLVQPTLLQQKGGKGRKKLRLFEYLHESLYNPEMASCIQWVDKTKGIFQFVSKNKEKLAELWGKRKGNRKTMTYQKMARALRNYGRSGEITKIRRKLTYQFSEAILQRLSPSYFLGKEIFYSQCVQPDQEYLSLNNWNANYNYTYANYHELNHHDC
# Method in brief: as §1
# ELF4 = ELF4 (Homo sapiens, UniProt Q99607 1-663); conditions: protein: recombinant; tags: N-terminal GST; dsDNA, one strand shown
# ELF4, sequence (Q99607 whole entry): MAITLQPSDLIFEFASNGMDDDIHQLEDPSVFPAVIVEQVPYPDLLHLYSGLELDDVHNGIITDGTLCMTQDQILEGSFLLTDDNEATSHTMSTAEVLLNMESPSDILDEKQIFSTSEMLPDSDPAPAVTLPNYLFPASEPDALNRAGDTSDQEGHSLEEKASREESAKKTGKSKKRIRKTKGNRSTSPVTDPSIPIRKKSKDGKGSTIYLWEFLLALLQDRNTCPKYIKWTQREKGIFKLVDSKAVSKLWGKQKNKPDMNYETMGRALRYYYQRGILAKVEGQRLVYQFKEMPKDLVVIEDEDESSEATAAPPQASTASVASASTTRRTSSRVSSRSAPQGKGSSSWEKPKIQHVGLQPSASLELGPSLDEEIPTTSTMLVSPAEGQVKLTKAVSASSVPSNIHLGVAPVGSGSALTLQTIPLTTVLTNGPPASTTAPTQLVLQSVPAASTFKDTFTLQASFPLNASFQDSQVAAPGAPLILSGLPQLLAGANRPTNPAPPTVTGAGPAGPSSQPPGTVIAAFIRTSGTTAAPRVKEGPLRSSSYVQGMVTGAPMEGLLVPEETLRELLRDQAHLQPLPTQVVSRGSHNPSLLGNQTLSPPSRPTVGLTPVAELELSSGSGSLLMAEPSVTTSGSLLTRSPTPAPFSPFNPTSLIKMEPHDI
# Method in brief: as §1
# ELK4 = biological target: T9, ELK4 (Homo sapiens, UniProt P28324-2 1-405); conditions: protein: recombinant; tags: N-terminal GST; dsDNA, one strand shown
# T9 sequence: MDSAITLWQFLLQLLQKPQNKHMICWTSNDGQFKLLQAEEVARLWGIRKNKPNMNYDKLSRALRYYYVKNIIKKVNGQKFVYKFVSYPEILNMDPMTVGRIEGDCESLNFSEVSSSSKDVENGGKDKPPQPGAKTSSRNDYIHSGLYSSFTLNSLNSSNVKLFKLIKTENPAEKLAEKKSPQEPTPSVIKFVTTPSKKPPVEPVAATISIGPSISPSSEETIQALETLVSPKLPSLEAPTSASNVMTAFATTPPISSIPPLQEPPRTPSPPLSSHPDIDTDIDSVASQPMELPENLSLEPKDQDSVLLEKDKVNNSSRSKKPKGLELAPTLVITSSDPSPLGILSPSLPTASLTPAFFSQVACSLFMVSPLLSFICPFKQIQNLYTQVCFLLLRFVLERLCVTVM
# Method in brief: as §1
# ETV2 = biological target: T10, ETV2 (Homo sapiens, UniProt O00321 1-342); conditions: protein: recombinant; tags: N-terminal GST; dsDNA, one strand shown
# T10 sequence: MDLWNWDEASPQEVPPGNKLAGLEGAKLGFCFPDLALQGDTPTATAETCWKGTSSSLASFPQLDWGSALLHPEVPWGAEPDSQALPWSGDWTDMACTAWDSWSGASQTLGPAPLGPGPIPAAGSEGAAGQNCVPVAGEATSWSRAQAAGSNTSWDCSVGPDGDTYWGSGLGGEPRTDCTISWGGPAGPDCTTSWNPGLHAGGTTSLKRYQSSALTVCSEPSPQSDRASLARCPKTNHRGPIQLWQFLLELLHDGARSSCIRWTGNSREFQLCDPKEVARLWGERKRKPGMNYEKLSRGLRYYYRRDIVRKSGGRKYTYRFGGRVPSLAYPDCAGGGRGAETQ
# Method in brief: as §1
# ELF3 = biological target: T11, ELF3 (Homo sapiens, UniProt P78545 1-371); conditions: protein: recombinant; tags: N-terminal GST; dsDNA, one strand shown
# T11 sequence: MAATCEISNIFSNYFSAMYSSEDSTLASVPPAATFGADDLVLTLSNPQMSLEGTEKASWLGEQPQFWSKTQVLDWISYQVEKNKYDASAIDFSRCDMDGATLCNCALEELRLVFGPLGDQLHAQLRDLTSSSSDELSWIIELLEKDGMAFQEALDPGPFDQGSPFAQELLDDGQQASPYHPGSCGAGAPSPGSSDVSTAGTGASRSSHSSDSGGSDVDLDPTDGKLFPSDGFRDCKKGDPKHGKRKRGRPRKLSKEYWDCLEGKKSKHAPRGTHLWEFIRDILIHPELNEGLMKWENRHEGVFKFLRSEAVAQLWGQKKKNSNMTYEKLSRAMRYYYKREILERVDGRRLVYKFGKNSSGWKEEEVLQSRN
# Method in brief: as §1
# CRX = CRX (Homo sapiens, UniProt O43186 1-299); conditions: protein: recombinant; tags: N-terminal GST; dsDNA, one strand shown
# CRX, sequence (O43186 whole entry): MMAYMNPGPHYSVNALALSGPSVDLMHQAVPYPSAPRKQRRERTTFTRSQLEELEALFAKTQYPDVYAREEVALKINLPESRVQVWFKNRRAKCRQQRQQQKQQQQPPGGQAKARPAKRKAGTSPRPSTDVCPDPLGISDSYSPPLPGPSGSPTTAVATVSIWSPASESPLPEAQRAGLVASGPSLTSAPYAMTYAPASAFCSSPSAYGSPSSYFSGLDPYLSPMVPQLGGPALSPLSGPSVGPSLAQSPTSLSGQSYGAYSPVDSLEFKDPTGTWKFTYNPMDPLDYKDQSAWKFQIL
# Method in brief: as §1
# ETV1 = ETV1 (Homo sapiens, UniProt P50549 1-477); conditions: protein: recombinant; tags: N-terminal GST; dsDNA, one strand shown
# ETV1, sequence (P50549 whole entry): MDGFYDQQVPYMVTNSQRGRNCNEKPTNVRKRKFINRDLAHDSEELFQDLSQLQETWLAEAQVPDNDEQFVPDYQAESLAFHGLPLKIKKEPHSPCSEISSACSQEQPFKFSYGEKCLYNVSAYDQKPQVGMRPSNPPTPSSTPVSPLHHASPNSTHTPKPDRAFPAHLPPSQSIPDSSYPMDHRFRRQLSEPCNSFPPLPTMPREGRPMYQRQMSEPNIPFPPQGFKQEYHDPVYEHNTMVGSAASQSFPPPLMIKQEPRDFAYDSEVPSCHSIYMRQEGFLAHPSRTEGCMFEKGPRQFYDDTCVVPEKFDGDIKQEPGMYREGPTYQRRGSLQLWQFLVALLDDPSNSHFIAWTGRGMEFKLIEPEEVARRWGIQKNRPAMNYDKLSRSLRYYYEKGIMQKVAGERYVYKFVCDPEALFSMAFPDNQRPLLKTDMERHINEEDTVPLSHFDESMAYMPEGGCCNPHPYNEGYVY
# Method in brief: as §1
sequence,measurement,setting,value
CCTCTC,binding signal,FLI1,"1.51 fold enrichment (6-mer frequency, TF over GST control)"
same,binding signal,ELK1,"1.39 fold enrichment (6-mer frequency, TF over GST control)"
same,binding signal,GABPA,"1.37 fold enrichment (6-mer frequency, TF over GST control)"
same,binding signal,ERG,"1.37 fold enrichment (6-mer frequency, TF over GST control)"
same,binding signal,ELF1,"1.43 fold enrichment (6-mer frequency, TF over GST control)"
same,binding signal,EHF,"1.34 fold enrichment (6-mer frequency, TF over GST control)"
same,binding signal,SPI1,"1.39 fold enrichment (6-mer frequency, TF over GST control)"
same,binding signal,SPIB,"1.44 fold enrichment (6-mer frequency, TF over GST control)"
same,binding signal,ELK3,"1.44 fold enrichment (6-mer frequency, TF over GST control)"
same,binding signal,FEV,"1.36 fold enrichment (6-mer frequency, TF over GST control)"
same,binding signal,ETV5,"1.34 fold enrichment (6-mer frequency, TF over GST control)"
same,binding signal,HSF1,"1.23 fold enrichment (6-mer frequency, TF over GST control)"
same,binding signal,SPIC,"1.46 fold enrichment (6-mer frequency, TF over GST control)"
same,binding signal,ELF4,"1.48 fold enrichment (6-mer frequency, TF over GST control)"
same,binding signal,ELK4,"1.36 fold enrichment (6-mer frequency, TF over GST control)"
same,binding signal,ETV2,"1.44 fold enrichment (6-mer frequency, TF over GST control)"
same,binding signal,ELF3,"1.5 fold enrichment (6-mer frequency, TF over GST control)"
same,binding signal,CRX,"1.16 fold enrichment (6-mer frequency, TF over GST control)"
same,binding signal,ETV1,"1.42 fold enrichment (6-mer frequency, TF over GST control)"
